The values that follow come from PubChem BioAssay (NCATS).

Records with an inconclusive call do not appear. Activity calls are given as the source filed them. Unless noted, calls follow the shape of the dose curve; as a rule, active = well fitted curve in the direction sought with a large enough effect; inconclusive = small, poorly fitted or top-dose-only effect, or another doubt; inactive = no such curve, though single readings can be large; an effect the other way counts as inactive or inconclusive.

Assay [1] addresses Arylsulfatase A (Homo sapiens) (UniProt P15289). Kind of assay: qHTS screen for enhancers of Arylsulfatase A (ASA1): LOPAC Validation Assay (AID 720538). As to conditions: outcome: dose series up to 57.5 µM. In a few lines: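 Cell-based enhancement test: residual ASA activity in SV40-transformed I179S patient fibroblasts is measured by pNCS turnover (0.5mM final, 14h, room temperature) following 48h compound incubation; higher fluorescence indicates activation.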
For orientation: In qHTS, concentration-response curves come from the screen itself.

The nature of assay [2]: qHTS for compounds that reverse cellular toxicity of Amyloid beta (A-beta) peptide in yeast: LOPAC Validation Assay (AID 720559).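 Also: plate controls were DMSO for no effect and equimolar ferric chloride plus clioquinol rescue for full effect.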 In a few lines:
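Here, A-beta-toxic yeast grow with test compounds at 30 C for 48 hr before optical density at 600 nm is recorded; data are normalized against DMSO and the FeCl3-clioquinol control.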

A short description of assay [3]: qHTS for Activators of Parkin Expression: LOPAC Validation Assay (NLuc Reporter) (AID 720572;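 also: 0% = DMSO and 100% = positive control compound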). In a few lines: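 Neuronal cells with a Parkin promoter-driven FLuc/NLuc coincidence reporter were treated 24 h at 37 C in 7-point dose response (LOPAC). NLuc luminescence read after FLuc; signals normalized to DMSO and positive control (100%).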
Assay [4] is described as follows: qHTS for Activators of Parkin Expression: LOPAC Validation Assay (FLuc Reporter) (AID 720573;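 also: 0% = DMSO and 100% = positive control compounds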). In a few lines:
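Readout is FLuc luminescence from neuronal reporter cells (Parkin promoter, FLuc plus NLuc) after 24 h compound exposure in dose response. Values normalized to neutral DMSO and positive-control compounds.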

For assay [5], the target named is T1, Hexokinase-4 (Homo sapiens) + Glucokinase regulatory protein (Homo sapiens) (UniProt P35557+Q14397). The assay is described as follows: qHTS assay for inhibitors of recombinant human GCK-GKRP interaction: Diaphorase-coupled assay (AID 743205). The procedure, abridged:
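Signal derives from resorufin generated by diaphorase, linked to GCK turnover of glucose (5 mM) and ATP (0.4 mM). Enzyme complex was added after a 20-minute compound preincubation and monitored for 30 minutes.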

Assay [6] deals with T1, Hexokinase-4 (Homo sapiens) + Glucokinase regulatory protein (Homo sapiens). Kind of assay: qHTS assay for inhibitors of recombinant human GCK-GKRP interaction: ADP-Glo assay (AID 743206).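 Also: plate controls were DMSO plus enzyme for no effect and no enzyme for full effect.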 In a few lines:
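GST-GCK and FLAG-GKRP (15 nM each in the dispensed mix, with 2 uM S6P) react with 0.4 mM ATP and 5 mM glucose (final) in Hepes pH 7.6 for 60 min at room temperature. ADP is measured by ADP-Glo luminescence.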

The target is the same in assay [7]. The assay is described as follows: qHTS assay for inhibitors of recombinant human GCK-GKRP interaction: HTRF assay (AID 743207).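 Also: 0% = DMSO with GCK present and -100% = DMSO wells lacking GCK.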 The procedure, abridged:
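Titration screening format: recombinant GST-GCK and FLAG-GKRP at 5 nM, S6P at 2 uM, labelled anti-tag antibodies, 60 min at RT, dual-wavelength HTRF readout.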

A short description of assay [8]: qHTS Assay for Identifying Gametocytocidal Compounds (AID 743244). Also: potency is read from the fitted curve at half-maximal effect.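 As to max response: % is scaled to controls: 0 for no effect and ±100 for the full control effect; actives lower the fluorescent signal which means gametocytes are killed.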 As to conditions: P. falciparum 3D7 stage III-V gametocytes, alamarBlue, 72 h; max response: stronger effect = lower value. The procedure, abridged:
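Stage III-V P. falciparum 3D7 gametocytes, 20,000 per well, were exposed to compounds for 72 h at 37C, 5% CO2. AlamarBlue was then added for 24 h and viability was read as fluorescence at Ex 525/Em 598 nm.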

A short description of assay [9]: qHTS profiling for inhibitors of Plasmodium falciparum (3D7) proliferation (AID 743322; call rule not given here;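 also: infected erythrocytes exposed to compound for 72 h before lysis; 100% = DMSO vehicle wells and 0% = 0.29 µM artemisinin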). The conditions noted are these: P. falciparum 3D7 proliferation; at 28.7 µM (top of the series). In a few lines: (§1)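 Erythrocytes infected with P. falciparum (0.3% parasitemia, 2.5% hematocrit) incubated with compounds 72 h at 37 C, 5% CO2. Lysis with saponin/Triton buffer containing SYBR Green I, overnight at room temperature in the dark; DNA fluorescence (485/535 nm) normalised to 0.29 uM artemisinin and DMSO.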

Assay [10] is described as follows: qHTS profiling for inhibitors of Plasmodium falciparum (DD2) proliferation (AID 743323; call rule not given here). The conditions noted are these: lower = more inhibition; at 28.7 µM (top of the series). In a few lines:
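SYBR Green fluorescence (ex 485, em 535 nm) of lysed cultures gives parasite DNA content; wells normalized to artemisinin (0.29 uM) and DMSO controls. Infected red cells: 0.3% parasitemia, 2.5% hematocrit, 72 h, 37 C.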

Assay [11] is described as follows: qHTS profiling for inhibitors of Plasmodium falciparum (HB3) proliferation (AID 743324).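 Also: 100% = DMSO vehicle wells and 0% = artemisinin-treated control wells.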 The conditions noted are these: Plasmodium falciparum HB3 blood-stage proliferation; at 28.7 µM (top of the series). In a few lines: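 P. falciparum HB3 grown in erythrocytes (0.3% parasitemia, 2.5% hematocrit final) with compound for 72 h at 37 C, 5% CO2. Parasite DNA detected by SYBR Green after saponin/triton lysis overnight; normalized to 0.29 uM artemisinin and DMSO.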

A short description of assay [12]: qHTS profiling of the MIPE4 collection as inhibitors of Plasmodium falciparum (DD2) proliferation (AID 743345; call rule not given here). As to conditions: P. falciparum Dd2 in erythrocytes, SYBR Green DNA, 72 h; at 28.5 µM (top of the series) unless noted. The procedure, abridged:
as §1

Assay [13] deals with Tyrosine-protein kinase Yes (Homo sapiens) (UniProt P07947). Kind of assay: qHTS for small molecule inhibitors of Yes1 kinase: Primary Screen (AID 686947).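 Also: plate controls were DMSO with enzyme for no effect and no-enzyme DMSO wells for full effect; nearly all actives have a fitted effect of over 60% in size.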 In a few lines:
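Yes1 (4 nM) preincubated 20 min with compound, then 60 min room-temperature reaction with 0.1 mM ATP and 0.3 mg/mL poly(E4Y) in pH 7.5 Tris, 10 mM MgCl2. ADP measured by ADP-Glo luminescence, normalised to enzyme/no-enzyme controls.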

Assay [14] is described as follows: qHTS for small molecule inhibitors of Yes1 kinase: Counter Assay (AID 686950).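 Also: no kinase present so only ADP-Glo detection of a fixed ADP amount is tested; luminescence from ADP-Glo reporting ADP in a fixed ATP and ADP mixture; 0% = DMSO wells with ATP plus ADP and -100% = ATP-only wells without ADP.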 The procedure, abridged:
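Enzyme-free detection counter-screen: compounds preincubated 20 min in buffer, then 0.08 mM ATP plus 0.02 mM ADP added for 60 min at room temperature; ADP-Glo luminescence. Buffer 50 mM Tris pH 7.5, 10 mM MgCl2, 150 mM NaCl; normalized to ATP+ADP and ATP-only controls.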

The nature of assay [15]: qHTS profiling of the MIPE4 collection as inhibitors of Plasmodium falciparum (3D7) proliferation (AID 743344; call rule not given here;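 also: scaled between DMSO vehicle wells and 0.29 µM artemisinin as full inhibition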). The conditions noted are these: P. falciparum 3D7 in erythrocytes, SYBR Green DNA fluorescence, 72 h; at 28.5 µM (top of the series) unless noted. In a few lines:
as §1

A short description of assay [16]: qHTS assay for small molecule agonists of the antioxidant response element (ARE) signaling pathway measured by Nrf2-dependant transcriptional activity (AID 720636; active = well fitted curve in the direction sought with a large enough effect in the repeat runs; an effect the other way counts as inactive or inconclusive;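 also: HepG2 cells with an ARE-driven luciferase reporter; % of control where 0% means no effect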). The procedure, abridged: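 Nrf2-dependent transcription is measured in ARE-luc HepG2 cells: compound is applied for 16 hr at 37 C after a 6 hr attachment period, and luciferase activity is quantified by luminescence using ONE-Glo.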

A short description of assay [17]: qHTS assay for cell viability of the p53RE-bla HCT-116 cell line (AID 743292). Also: nearly all actives have a fitted effect of over 55% in size. Also: potency is read from the fitted curve at half-maximal effect. The procedure, abridged: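 ATP-based luminescence, 16 h compound exposure at 37 C, p53RE-bla HCT-116 cells at 4,000/well.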
Assay [18] in a line: qHTS assay for small molecule antagonists of the retinoid-related orphan receptor gamma (ROR-gamma) signaling pathway - cell viability counter screen (AID 720652; active = well fitted curve in the direction sought with a large enough effect in the repeat runs; an effect the other way counts as inactive or inconclusive;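 also: compound exposure lasted 16 hr before ATP read; % is scaled to controls: 0 for no effect and ±100 for the full control effect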). In a few lines: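 Luminescence from CellTiter-Glo after 30 min at room temperature reported cellular ATP as the cytotoxicity measure. Cells were the CHO reporter line with doxycycline-induced ROR-gamma expression, exposed to compound for 16 hr at 37 C.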

Assay [19] in a line: qHTS assay for small molecule agonists of the antioxidant response element (ARE) signaling pathway measured by Nrf2-dependant transcriptional activity - cell viability counter screen (AID 720653; active = well fitted curve in the direction sought with a large enough effect in the repeat runs; an effect the other way counts as inactive or inconclusive; also: % is scaled to controls: 0 for no effect and ±100 for the full control effect). The conditions noted are these: ARE-bla HepG2 viability, CellTiter-Glo ATP luminescence, 16 h; max response: stronger effect = lower value. The procedure, abridged: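 ARE-bla HepG2 cells treated with compounds for 16 h at 37C; this counter screen measures viability as intracellular ATP by CellTiter-Glo luminescence after 30 min at room temperature.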

Assay [20] can be described thus: qHTS assay for cell viability of HEK293 cells (AID 743288). Also: % is scaled to controls: 0 for no effect and ±100 for the full control effect; nearly all actives have a fitted effect of over 50% in size. As to conditions: ATP luminescence (CellTiter-Glo), 18 h; max response: stronger effect = lower value. The procedure, abridged: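 Luminescent ATP quantitation served as the viability read-out. Cells (parental HEK293, 2,000/well) received compounds after at least 5 h at 37 C and were exposed for 18 h before a 30 min room-temperature reagent step.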

T1 sequence (P35557 whole entry, looked up): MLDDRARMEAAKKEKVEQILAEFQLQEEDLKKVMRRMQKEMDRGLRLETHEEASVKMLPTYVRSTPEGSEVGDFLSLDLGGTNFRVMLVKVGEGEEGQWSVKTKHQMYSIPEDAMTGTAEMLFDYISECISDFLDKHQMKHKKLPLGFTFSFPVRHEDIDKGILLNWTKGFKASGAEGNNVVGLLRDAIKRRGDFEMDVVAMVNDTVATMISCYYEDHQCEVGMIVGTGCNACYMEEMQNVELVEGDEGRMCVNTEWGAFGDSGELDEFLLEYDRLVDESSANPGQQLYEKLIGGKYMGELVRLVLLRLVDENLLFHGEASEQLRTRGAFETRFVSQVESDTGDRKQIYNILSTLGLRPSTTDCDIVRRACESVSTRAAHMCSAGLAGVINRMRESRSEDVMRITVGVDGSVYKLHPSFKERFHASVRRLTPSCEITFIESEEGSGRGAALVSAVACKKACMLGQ
T1 sequence (Q14397 whole entry, looked up): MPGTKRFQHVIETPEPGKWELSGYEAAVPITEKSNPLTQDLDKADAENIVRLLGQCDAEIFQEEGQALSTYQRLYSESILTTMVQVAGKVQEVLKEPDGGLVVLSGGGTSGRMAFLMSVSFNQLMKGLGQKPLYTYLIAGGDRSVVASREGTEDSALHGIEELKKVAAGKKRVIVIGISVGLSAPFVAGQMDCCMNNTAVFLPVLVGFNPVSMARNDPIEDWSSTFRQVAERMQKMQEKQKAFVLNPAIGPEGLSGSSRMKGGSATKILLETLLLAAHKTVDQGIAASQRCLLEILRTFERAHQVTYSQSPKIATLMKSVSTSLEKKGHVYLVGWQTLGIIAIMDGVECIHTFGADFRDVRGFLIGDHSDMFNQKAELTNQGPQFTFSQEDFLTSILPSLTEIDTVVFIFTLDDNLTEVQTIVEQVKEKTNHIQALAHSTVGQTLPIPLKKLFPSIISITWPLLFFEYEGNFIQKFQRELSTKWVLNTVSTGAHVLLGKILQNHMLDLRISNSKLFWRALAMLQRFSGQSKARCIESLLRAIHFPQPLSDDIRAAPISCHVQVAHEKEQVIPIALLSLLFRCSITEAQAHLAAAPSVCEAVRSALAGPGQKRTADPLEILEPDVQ
Tyrosine-protein kinase Yes (Homo sapiens), sequence (P07947 whole entry, looked up): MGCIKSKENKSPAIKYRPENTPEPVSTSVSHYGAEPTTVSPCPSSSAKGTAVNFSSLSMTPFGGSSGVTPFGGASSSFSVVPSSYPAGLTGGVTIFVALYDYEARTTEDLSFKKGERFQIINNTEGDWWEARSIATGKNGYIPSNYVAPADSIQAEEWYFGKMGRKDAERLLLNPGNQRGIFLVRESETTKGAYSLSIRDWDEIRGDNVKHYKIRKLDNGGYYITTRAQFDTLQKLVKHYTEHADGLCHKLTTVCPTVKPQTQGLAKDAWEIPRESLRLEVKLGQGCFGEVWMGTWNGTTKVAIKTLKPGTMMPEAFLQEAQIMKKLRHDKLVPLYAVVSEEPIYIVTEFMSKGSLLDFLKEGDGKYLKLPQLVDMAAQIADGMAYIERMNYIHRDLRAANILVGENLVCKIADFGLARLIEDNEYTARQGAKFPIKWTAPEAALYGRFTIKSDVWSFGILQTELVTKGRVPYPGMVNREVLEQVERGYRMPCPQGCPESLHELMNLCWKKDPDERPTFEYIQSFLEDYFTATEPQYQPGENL
Arylsulfatase A (Homo sapiens), sequence (P15289 whole entry, looked up): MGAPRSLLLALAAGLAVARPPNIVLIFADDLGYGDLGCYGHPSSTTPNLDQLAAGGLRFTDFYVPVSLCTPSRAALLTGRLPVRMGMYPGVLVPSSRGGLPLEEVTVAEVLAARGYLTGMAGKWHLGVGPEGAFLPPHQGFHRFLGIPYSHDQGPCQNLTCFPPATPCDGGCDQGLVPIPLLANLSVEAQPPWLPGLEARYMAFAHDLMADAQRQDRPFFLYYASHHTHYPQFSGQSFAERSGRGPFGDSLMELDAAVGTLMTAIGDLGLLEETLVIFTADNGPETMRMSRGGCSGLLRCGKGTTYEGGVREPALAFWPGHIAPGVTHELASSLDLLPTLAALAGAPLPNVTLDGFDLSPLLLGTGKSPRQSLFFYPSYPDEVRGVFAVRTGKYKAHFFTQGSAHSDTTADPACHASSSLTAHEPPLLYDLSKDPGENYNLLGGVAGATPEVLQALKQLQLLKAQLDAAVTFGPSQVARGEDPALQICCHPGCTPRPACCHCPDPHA

On to `CCCCS(=N)(=O)CCC(N)C(=O)O` (stereo not drawn), for which the result in [1], in assay [2], in assay [3], in assay [4], in [5] and in [6] was inactive. Besides, in assay [7], the outcome was inactive. The max response in assay [8] is -16.7% (inactive). This compound also had a remaining parasite growth % (stronger effect = lower value) in [9] of 88.1%. The compound also displayed an activity, percent of control in assay [10] of 31.7%. The compound further gave a remaining proliferation (% of control), lower = more inhibition in [11] of 88%. Moreover, the parasite growth remaining, % of DMSO control (lower = more inhibition) in [12] worked out at 94.1%.

For the compound `Cc1c(-c2ccc(O)cc2)n(Cc2ccc(OCCN3CCCCCC3)cc2)c2ccc(O)cc12`, the outcome in assay [13] and in assay [14] was inactive.

With `COc1cc2nc(N3CCCN(C)CC3)nc(NC3CCN(Cc4ccccc4)CC3)c2cc1OC`, the call in [13], in assay [14], in assay [1], in [2], in assay [3] and in assay [4] was inactive. Also, the outcome in assay [5], in assay [6] and in [7] was inactive. In [8], the Potency was 1.18 µM (active). For the same compound, the remaining parasite growth % (stronger effect = lower value) in [9] worked out at 0.848%. In assay [10], this compound gave an activity, percent of control of 0.575%. Further, the parasite growth, % of DMSO control in assay [15] amounted to 4.4%. For the same compound, in assay [12], the parasite growth remaining, % of DMSO control (lower = more inhibition) came to 6.59%.

Regarding `Nc1nc(N)c2nc(CNc3ccc(C(=O)NC(CCC(=O)O)C(=O)O)cc3)cnc2n1` (stereo not drawn), the outcome in assay [2], in [3], in [4], in [16], in assay [5] and in [6] was inactive. In assay [7], the result was inactive. The max response in assay [8] is 32.7% (inactive). Moreover, the Potency in [17] is 89.1 nM (active). Further, the parasite growth, % of DMSO control in assay [15] was 25%. Also, the parasite growth remaining, % of DMSO control (lower = more inhibition) in assay [12] was 7.65%.

Regarding `OCc1ccc(-c2nn(Cc3ccccc3)c3ccccc23)o1`, the outcome in [1], in assay [2], in assay [3], in assay [4], in [5] and in [6] was inactive. The outcome in assay [7] was inactive. The max response in [8] was -5.09% (inactive). Besides, in [15], the parasite growth, % of DMSO control was 74.2%. In addition, the parasite growth remaining, % of DMSO control (lower = more inhibition) in [12] is 85%.

On to `Cc1nnc(C(=O)NC(C)(C)c2nc(C(=O)NCc3ccc(F)cc3)c(O)c(=O)n2C)o1`, for which the compound was called inactive in [13] and in [14]. In [8], the max response is 3.93% (inactive). The parasite growth remaining, % of DMSO control (lower = more inhibition) in assay [12] is 91.4%.

Turning to `CC1CC2C3CCC4=CC(=O)C=C[C@]4(C)[C@@]3(F)[C@@H](O)C[C@]2(C)[C@@]1(O)C(=O)CO` (stereo partly drawn), the outcome in assay [1], in assay [2], in [3], in assay [4], in assay [5] and in [6] was inactive. The result in assay [7] was inactive. For the same compound, in [8], the max response was 8.59% (inactive). Further, the parasite growth, % of DMSO control in assay [15] was 85.2%. Moreover, in assay [12], the parasite growth remaining, % of DMSO control (lower = more inhibition) came out at 90.6%.

In the case of `Cc1ccc(S(=O)(=O)N[C@@H](Cc2ccccc2)C(=O)CCl)cc1`, the outcome in assay [1], in assay [2], in assay [3], in [4], in assay [5] and in [6] was inactive. The outcome in assay [7] was inactive. For the same compound, in assay [8], the max response was 11.5% (inactive). Also, in assay [15], the parasite growth, % of DMSO control came out at 90.3%. In [12], the parasite growth remaining, % of DMSO control (lower = more inhibition) worked out at 91.3%.

Regarding `O=C(O)C1CCCN(CCC=C(c2ccccc2)c2ccccc2)C1` (stereo not drawn), the compound was called inactive in [2], in assay [3], in assay [4], in assay [5], in [6] and in assay [7]. The max response in assay [8] is 17.5% (inactive). In addition, in assay [15], the parasite growth, % of DMSO control stood at 82.1%. Besides, the parasite growth remaining, % of DMSO control (lower = more inhibition) in [12] was found to be 103%.

For `Cc1cc(NS(=O)(=O)c2ccc(N)cc2)no1`, the result in [16] was inactive. In addition, the Potency result in assay [18] and in [17] was “inactive” throughout. Further, the values for the max response in assay [19], in [8] and in assay [20] were 3.89% (inactive), -4.78% (inactive) and -9.46% (inactive), respectively.
